Hits are enriched below; roughly 21% of the tested compounds scored in any of these assays.
Pf growth 96h: P. falciparum growth inhibition at 96 hours; Potency, µM (series often up to 28.7 µM), usual class: inhibitors; P. falciparum luciferase reporter growth, 96 h; 320,000 compounds, 6.9% hits; AID 504834
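96 h incubation, 37 C, 5% CO2, of luciferase-reporter P. falciparum-infected RBCs (2% hematocrit, 0.05% parasitemia final) with test compounds; endpoint luminescence.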
Shiga toxin inh: Shiga toxin inhibition; inhibition, % at 38.7 µM; Vero cells, Shiga toxin protein synthesis inhibition reporter; 290,000 compounds, 9.2% hits; in the data active means inhibition mostly above about 28%, no sharp cut-off; inactive means mostly below about 43%
CHX counter: counter-screen for Shiga toxin inhibitors: cycloheximide protein synthesis inhibition; cell reporter, cycloheximide protein synthesis inhibition counterscreen; max response, %; 300,000 compounds, 12% hits; AID 2314; in the data active means max response mostly above about 13%, no sharp cut-off; inactive means mostly below about 14%; further: read at 38.3 µM for the half of the compounds with a filed dose
NS1 function inh: inhibitors of influenza NS1 protein function | AID 2326 | Potency, µM (highest dose often 46.1 µM) | 270,000 compounds, 0.4% hits; calls by dose curve; further: actives are rising curves; nearly all actives have a fitted effect of over 50% in size
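Recovery from NS1-induced slow growth read by OD600 in budding yeast switched to galactose assay medium (pH 6.0, -URA) at 1:100 dilution. Compound 23 nl per well; the matching strain lacking NS1 serves as control.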
Pf growth 48h: inhibits P. falciparum growth in the first generation, 48 h; P. falciparum luciferase growth in erythrocytes, 48 h; Potency, µM (titrated, usually from 28.7 µM), usual class: inhibitors; 310,000 compounds, 5.9% hits; AID 504832
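Read-out is firefly luciferase luminescence from an integrated reporter in P. falciparum, so falling signal marks reduced parasite growth. Infected erythrocytes were at 2% hematocrit and 0.1% parasitemia (final) in Albumax-supplemented RPMI 1640.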
Each line names hits and unclear results; the compound was inactive in the other large screens; ! = not active in a repeat. Unless noted, the call rests on the fitted dose curve; in most records, active means well fitted inhibition curve with a large enough effect; inconclusive means small, poorly fitted or top-dose-only effect, or another doubt; inactive means no such curve, though single readings can be large or run the other way.

CC(OC(=O)CNC(=O)c1ccc(F)cc1)C(=O)Nc1ccc(S(=O)(=O)N2CCOCC2)cc1 (configuration not stated)	none (no result: Shiga toxin inh, CHX counter, NS1 function inh)
COC1=C/C(=C/c2c(N)n3nc(-c4ccc(C)cc4)sc3nc2=O)C=CC1=O	Shiga toxin inh 76.2, CHX counter 54.5
CCOC(=O)c1c(NC(=O)CN2CCCc3ccccc32)sc(C)c1C	Pf growth 96h inconclusive, CHX counter 34, Pf growth 48h inconclusive
CCN1C(=O)[C@H]2[C@@H](c3ccc(C)cc3)N3C(=O)N(c4ccc(C)cc4)C(=O)[C@@]3(CC)[C@H]2C1=O	none (no result: Shiga toxin inh, CHX counter, NS1 function inh)
COc1ccccc1C/C(N)=N/OC(=O)c1cccc([N+](=O)[O-])c1C	CHX counter 15.4, Pf growth 48h 9.28µM
CCN(CC)S(=O)(=O)c1ccc(S(=O)(=O)Nc2cc3c(cc2C(C)=O)OCO3)cc1	Pf growth 96h 12µM, Pf growth 48h inconclusive
CCCn1c(CN2CCN(C(=O)OCC)CC2)nc2cc(NC(=O)C(C)C)ccc21	Pf growth 48h inconclusive
COC(=O)c1cc(Br)c(=O)n(CCC2=CCCCC2)c1	none
O=C(CN1c2ccccc2Sc2ccccc21)NNC(=O)Nc1cccc(Cl)c1	none
CCOc1ccc(NC(=O)c2cc3cc4ccc(OC)cc4nc3o2)cc1	Pf growth 96h 5.2µM (no result: Pf growth 48h)
COc1ccc(N2CCN(C(=O)c3ccc(N4C(=O)NC5CC4(C)Oc4ccccc45)cc3)CC2)cc1 (configuration not stated)	Pf growth 96h inconclusive, Pf growth 48h inconclusive
CCOc1ccc(Nc2cc(=O)[nH]c(=O)[nH]2)cc1	none
COC(=O)C1=C(C(=O)OC)[C@@H]2N(C)c3ccc(OC)cc3[C@@]23C[C@@H](C(=O)OC)N(C(=O)C2CCC2)C3=N1	Pf growth 48h inconclusive
O=C(O)CCC(=O)C(=O)O	none (no result: Shiga toxin inh, CHX counter)
NNC(=O)c1cc(O)c(O)c(O)c1	Pf growth 48h inconclusive
Cc1nc2ccc(NC(=O)c3ccc(N4C(=O)CCC4=O)cc3)cc2s1	none (no result: NS1 function inh)
Cc1nnc(N2C(=O)C(O)=C(C(=O)c3ccco3)C2c2cccc3ccccc23)s1 (configuration not stated)	Shiga toxin inh 37
CCn1c(=O)cc(SCC(=O)N2CCOCC2)c2ccccc21	Pf growth 96h inconclusive
O=C(CN1C(=O)NC2(CCOc3ccccc32)C1=O)Nc1cccc(Cl)c1 (configuration not stated)	none (no result: NS1 function inh)
CCNc1ccc(C(=O)Nc2ccc3nc(C)sc3c2)cc1[N+](=O)[O-]	Pf growth 96h inconclusive, CHX counter 27.3, Pf growth 48h inconclusive
Cc1ccc(C(=O)NCCOC23CC4CC(CC(C4)C2)C3)cc1	Pf growth 96h 2.1µM, Pf growth 48h 2.9µM
O=C(CSC1=Nc2ccccc2C2CC=NN12)Nc1ccc2c(c1)OCO2 (configuration not stated)	CHX counter 16 (no result: NS1 function inh)
O=C(NC1CCS(=O)(=O)C1)c1ccc(N2CCCCC2)c([N+](=O)[O-])c1 (configuration not stated)	Pf growth 96h inconclusive
COc1ccccc1C(O)P(=O)(OC1CCCCC1)OC1CCCCC1 (configuration not stated)	Pf growth 48h inconclusive
CN(C)CC(CCC(CN(C)C)C(O)(c1ccccc1)c1ccccc1)C(O)(c1ccccc1)c1ccccc1 (configuration not stated)	Pf growth 96h 1.85µM, Pf growth 48h 1.85µM
CCOC(=O)c1c([N+](=O)[O-])c(C)[nH]c(=O)c1C#N	none
CCn1c(COc2cccc3cccnc23)nnc1SCC(=O)O	none (no result: Pf growth 48h)
CN(C)S(=O)(=O)c1ccc(S(=O)(=O)N(CC(=O)Nc2ccccc2)CC2CCCO2)cc1 (configuration not stated)	Pf growth 96h 12µM
O=C(NCCCN1CCCC1=O)Nc1ccc(Br)cc1Cl	Pf growth 96h 10µM, Shiga toxin inh 38, CHX counter 28
CN(CCC(=O)Nc1ccc2c(c1)OCO2)Cc1ccccc1	Pf growth 48h inconclusive
O=C(Nc1cccc(-c2csc(Nc3ccc(Cl)cc3)n2)c1)c1cc([N+](=O)[O-])cc(C(F)(F)F)c1	Pf growth 96h 2.08µM, Pf growth 48h 1.65µM
Cc1ccc(C(=O)ONc2ccc(N=O)cc2)cc1	Shiga toxin inh 84.9, CHX counter 46.0
O=C(CSc1ccccc1)Nc1ccc(N2CCOCC2)c(F)c1	Shiga toxin inh 120, CHX counter 57
CCc1ccc(-c2cc(C(=O)NCc3ccccn3)c3ccccc3n2)cc1	Pf growth 96h inconclusive, Shiga toxin inh 92, CHX counter 64
CC(=O)Nc1ccc(CN2CCN(CCc3ccccc3)C(CCO)C2)cc1 (configuration not stated)	none
CCOc1ccc2nc(NC(=O)C3=NNC(=O)CC3)sc2c1	CHX counter 17 (no result: NS1 function inh)
Cc1ccc(SCC(=O)Nc2ccc(N3CCN(C)CC3)c(F)c2)c(C)c1	Pf growth 96h inconclusive, CHX counter 24, Pf growth 48h inconclusive
O=c1c2c(nc3cc(-c4ccccc4)[nH]n13)CCC2	Pf growth 96h inconclusive, Shiga toxin inh 95, CHX counter 58
CCN1C(=NCCOC)N[C@@H](CCc2ccccc2)[C@H](C(=O)OC)[C@H]1C	Pf growth 96h 16.5µM!
CCOC(=O)C1CCN(c2ccc(-c3cccs3)nn2)CC1	Shiga toxin inh 99, CHX counter 37
Cc1nn(-c2ccccc2)c2c1P(=O)(O)/C(=C1\N(C)c3ccccc3C1(C)C)C=N2	Pf growth 96h 8.28µM, NS1 function inh inconclusive, Pf growth 48h 2.08µM
Cc1ccc(S(=O)(=O)N2CCCC(C(=O)NCCc3ccccc3)C2)cc1 (configuration not stated)	Pf growth 96h inconclusive
Clc1ccc(-c2nc3sccn3c2/C=N/OCc2ccc(Cl)c(Cl)c2)cc1	none (no result: Pf growth 96h, NS1 function inh, Pf growth 48h)
NC(=O)C1CCCN(Cc2c(C(=O)N3CCc4ccccc4C3)nc3ccc(Cl)cn23)C1 (configuration not stated)	Pf growth 96h inconclusive, Pf growth 48h inconclusive
Cc1cccc(N2CC(C(=O)Nc3nnc(SCC(=O)N4CCOCC4)s3)CC2=O)c1 (configuration not stated)	Pf growth 96h inconclusive, Pf growth 48h inconclusive
CC1=CC(C)(C)Nc2ccc(OC(=O)CN3C(=O)CCC3=O)cc21	Pf growth 48h 10.4µM (no result: Pf growth 96h)
CCCN(Cc1nc(-c2ccc(Cl)cc2)no1)CC1CCCO1 (configuration not stated)	none
O=C(Cc1ccc(Br)cc1)c1ccc(O)cc1O	Shiga toxin inh 186, CHX counter 49 (no result: Pf growth 96h)
N#Cc1nc(-c2ccco2)oc1NCc1ccco1	Pf growth 96h inconclusive
S=C(Nc1ccc(Cl)cc1)Nc1ccc2c(c1)OCCO2	Shiga toxin inh 58, CHX counter 39
O=C(COc1ccccc1)Nc1nc(-c2ccc(S(=O)(=O)N3CCOCC3)cc2)cs1	Pf growth 48h inconclusive (no result: Pf growth 96h)
Cc1cc(C)c2c(N)c(-c3nc4ccccc4[nH]3)sc2n1	Shiga toxin inh 80.7, CHX counter 44.6
COc1ccc(OCC(=O)Nc2cccc(-c3nc4ccccc4[nH]3)c2)cc1	Pf growth 96h 11.7µM, CHX counter 13.7, Pf growth 48h inconclusive
CCCCN(C)CCCNC(=O)CCn1nc(-c2ccccc2)ccc1=O	Pf growth 96h 0.12µM
CCOC(=O)c1sc(=NC(=O)c2ccc(F)cc2)n(C)c1C	Shiga toxin inh 77, CHX counter 29
O=C(NCCc1ccc(C(F)(F)F)cc1)C1COc2ccccc2O1 (configuration not stated)	Shiga toxin inh 112.2, CHX counter 42.4

Bioassay records from PubChem.
